Measurements reported in PubChem BioAssay AID1159580 (chemical genetic matrix, 2015).
“And” between values parts separate entries of the source, which are not always exact repeats. Identical values can stand only once. About 2,000 (36%) of roughly 5,500 compounds were called active. Inconclusive results (about 18%) are left out. Cut-off read from the data, not from the text of the source: active = normalized growth mostly below about 0.91 (no sharp cut-off); inconclusive = no clear call, values can overlap the other calls; inactive = mostly above about 0.92. This is one part of the list.

Assay: chemical genetic growth profiling, strain panel (AID 1159580);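 note: tested at 20 µM; growth read once vehicle control cultures reached saturation at 30 °C; 1 = growth at the plate median or of vehicle wells; lower values mean less growth of the strain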
Conditions: S. cerevisiae deletion strains, growth OD

Measured: normalized growth

COc1cc2c(c(OC)c1OC)-c1ccc(OC)c(=O)cc1[C@@H](NC(C)=O)CC2
inactive: locus YAL013W, strain DEP1, active compounds read low 1.02 | locus YAL021C, strain ccr4, active compounds read low 1.01 | locus YAL026C, strain drs2, active compounds read low 1 | locus YAL030W, strain snc1, active compounds read low 0.988 | locus YBL061C, strain skt5, active compounds read low 1 | locus YBR009C, strain hhf1, active compounds read low 0.985 | locus YBR021W, strain FUR4, active compounds read low 1.04 | locus YBR023C, strain chs3, active compounds read low 0.998 | locus YBR171W, strain sec66, active compounds read low 1.01 | locus YBR229C, strain ROT2, active compounds read low 1.02 | locus YBR231C, strain swc5, active compounds read low 1.02 | locus YBR279W, strain paf1, active compounds read low 1 | locus YCL011C, strain gbp2, active compounds read low 1 | locus YCL016C, strain dcc1, active compounds read low 0.986 | locus YCL029C, strain bik1, active compounds read low 1.03 | locus YCL069W, strain vba3, active compounds read low 1 | locus YCR088W, strain abp1, active compounds read low 1.01 | locus YDL005C, strain med2, active compounds read low 1.01 | locus YDL035C, strain GPR1, active compounds read low 1.02 | locus YDL040C, strain nat1, active compounds read low 1.01 | locus YDL074C, strain BRE1, active compounds read low 1.04 | locus YDL101C, strain DUN1, active compounds read low 1.02 | locus YDL134C, strain PPH21, active compounds read low 1.02 | locus YDL185W, strain tfp1, active compounds read low 1.04 | locus YDL192W, strain arf1, active compounds read low 1.02 | locus YDR001C, strain nth1, active compounds read low 1.02 | locus YDR069C, strain doa4, active compounds read low 1.04 | locus YDR101C, strain arx1, active compounds read low 1.02 | locus YDR137W, strain rgp1, active compounds read low 0.988 | locus YDR159W, strain sac3, active compounds read low 0.999 | locus YDR162C, strain NBP2, active compounds read low 1.03 | locus YDR195W, strain ref2 0.974 | locus YDR297W, strain sur2, active compounds read low 1.01 | locus YDR318W, strain mcm21, active compounds read low 1.03 | locus YDR334W, strain swr1, active compounds read low 1.01 | locus YDR335W, strain msn5, active compounds read low 0.998 | locus YDR388W, active compounds read low 1.03 | locus YDR392W, strain spt3, active compounds read low 0.968 | locus YDR502C, strain sam2, active compounds read low 1.02 | locus YEL003W, strain gim4, active compounds read low 1 | locus YEL037C, strain rad23, active compounds read low 1.01 | locus YEL061C, strain CIN8 (second series), active compounds read low 0.999 | locus YEL061C, strain CIN8, active compounds read low 1.01 | locus YER015W, strain faa2, active compounds read low 1.01 | locus YER016W, strain bim1, active compounds read low 0.963 | locus YER110C, active compounds read low 1.02 | locus YER111C, strain swi4, active compounds read low 1.02 | locus YER155C, strain BEM2 (second series), active compounds read low 1.02 | locus YER155C, strain BEM2, active compounds read low 1.01 | locus YER167W, strain BCK2, active compounds read low 1.02 | locus YFR010W, strain ubp6, active compounds read low 1.01 | locus YGL078C, strain dbp3, active compounds read low 1.03 | locus YGL086W, strain mad1, active compounds read low 1.02 | locus YGL167C, strain pmr1, active compounds read low 1.02 | locus YGL173C, strain kem1, active compounds read low 1.03 | locus YGL227W, strain vid30, active compounds read low 1.01 | locus YGL240W, strain doc1, active compounds read low 1.03 | locus YGL248W, strain PDE1, active compounds read low 1.03 | locus YGL253W, strain hxk2, active compounds read low 1 | locus YGR078C, strain PAC10, active compounds read low 1.03 | locus YGR135W, strain pre9, active compounds read low 1.03 | locus YGR229C, strain SMI1, active compounds read low 1.02 | locus YGR252W, strain gcn5, active compounds read low 1.07 | locus YHR013C, strain ard1, active compounds read low 0.986 | locus YHR027C, strain rpn1, active compounds read low 1.01 | locus YHR030C, strain SLT2, active compounds read low 1.01 and 1.04 | locus YHR079C, strain IRE1 (second series), active compounds read low 1.04 | locus YHR079C, strain IRE1, active compounds read low 1.04 | locus YHR094C, strain hxt1, active compounds read low 1.02 | locus YHR129C, strain ARP1, active compounds read low 1.01 | locus YHR142W, strain chs7, active compounds read low 0.996 | locus YHR200W, strain rpn10, active compounds read low 1.03 | locus YIL066C, strain RNR3, active compounds read low 1.02 | locus YIL073C, strain SPO22, active compounds read low 1.04 | locus YIL125W, strain kgd1, active compounds read low 1.03 | locus YIR030C, strain dcg1, active compounds read low 1.04 | locus YJL092W, strain hpr5, active compounds read low 1.01 | locus YJL095W, strain BCK1 (second series), active compounds read low 1 | locus YJL095W, strain BCK1, active compounds read low 1.04 and 1.02 | locus YJL115W, strain asf1, active compounds read low 1.02 | locus YJL129C, strain trk1, active compounds read low 1.01 | locus YJL134W, strain LCB3, active compounds read low 1.02 | locus YJL154C, strain vps35, active compounds read low 0.995 | locus YJL164C, strain tpk1, active compounds read low 0.984 | locus YJL166W, strain qcr8, active compounds read low 1.02 | locus YJL168C, strain set2, active compounds read low 1.02 | locus YJL187C, strain SWE1 (second series), active compounds read low 1.03 | locus YJR043C, strain POL32, active compounds read low 1 | locus YJR066W, strain TOR1, active compounds read low 0.988 | locus YJR075W, strain HOC1, active compounds read low 1.02 | locus YKL009W, strain mrt4, active compounds read low 1.01 | locus YKL068W, active compounds read low 1.03 | locus YKL085W, strain MDH1 (second series), active compounds read low 1.06 | locus YKL085W, strain MDH1, active compounds read low 1.06 | locus YKL160W, strain elf1, active compounds read low 1.02 | locus YKL190W, strain CNB1, active compounds read low 1.01 | locus YKR001C, strain vps1, active compounds read low 1.03 | locus YKR026C, strain gcn3, active compounds read low 1.06 | locus YKR091W, strain srl3, active compounds read low 0.985 | locus YLL001W, strain dnm1, active compounds read low 1.01 | locus YLL026W, active compounds read low 0.991 | locus YLL041C, strain sdh2, active compounds read low 1.01 | locus YLR027C, strain aat2, active compounds read low 1.01 | locus YLR039C, strain RIC1, active compounds read low 1.05 | locus YLR058C, strain SHM2, active compounds read low 1.03 | locus YLR102C, strain apc9, active compounds read low 1.03 | locus YLR113W, strain HOG1, active compounds read low 1.04 | locus YLR221C, strain rsa3, active compounds read low 0.997 | locus YLR258W, strain gsy2, active compounds read low 1.01 | locus YLR262C, strain YPT6 (second series), active compounds read low 1.04 | locus YLR262C, strain YPT6, active compounds read low 1.04 | locus YLR268W, strain sec22, active compounds read low 1.04 | locus YLR320W, strain mms22, active compounds read low 1.01 | locus YLR330W, strain CHS5, active compounds read low 1.02 | locus YLR342W, strain FKS1 (second series), active compounds read low 1.03 | locus YLR342W, strain FKS1, active compounds read low 1.01 | locus YLR357W, strain rsc2, active compounds read low 1.02 | locus YLR370C, strain arc18, active compounds read low 1.01 | locus YLR371W, strain rom2, active compounds read low 1.03 | locus YLR384C, strain iki3, active compounds read low 1.02 | locus YLR418C, strain cdc73, active compounds read low 1.06 | locus YML016C, strain PPZ1, active compounds read low 1.03 | locus YML032C, strain rad52, active compounds read low 1.02 | locus YML120C, strain ndi1, active compounds read low 1.02 | locus YML124C, strain tub3, active compounds read low 1.03 | locus YMR058W, strain fet3, active compounds read low 1.01 | locus YMR078C, strain ctf18, active compounds read low 1.04 | locus YMR125W, strain sto1, active compounds read low 1.01 | locus YMR129W, active compounds read low 1.02 | locus YMR205C, strain PFK2, active compounds read low 1 | locus YMR223W, strain ubp8, active compounds read low 1.04 | locus YMR231W, strain pep5, active compounds read low 1.01 | locus YMR307W, strain GAS1, active compounds read low 0.99 | locus YNL067W, strain RPL9B, active compounds read low 1.03 | locus YNL071W, strain lat1, active compounds read low 1 | locus YNL128W, strain TEP1, active compounds read low 1.03 | locus YNL153C, strain GIM3, active compounds read low 1.02 | locus YNL183C, strain NPR1, active compounds read low 0.99 | locus YNL209W, strain ssb2, active compounds read low 1 | locus YNL233W, strain BNI4, active compounds read low 1.02 | locus YNL248C, strain rpa49, active compounds read low 0.947 | locus YNL250W, strain rad50, active compounds read low 1 | locus YNL271C, strain bni1, active compounds read low 1.04 | locus YNL298W, strain CLA4, active compounds read low 1.03 | locus YNL307C, strain MCK1, active compounds read low 1.03 | locus YNL322C, strain KRE1 (second series), active compounds read low 1.02 | locus YNR049C, strain mso1, active compounds read low 1.03 | locus YNR052C, strain pop2, active compounds read low 1.02 | locus YOL012C, strain htz1 0.756 | locus YOL147C, strain pex11, active compounds read low 1.04 | locus YOR001W, strain rrp6, active compounds read low 1.02 | locus YOR061W, strain CKA2, active compounds read low 1.03 | locus YOR069W, strain VPS5, active compounds read low 1.01 | locus YOR070C, strain gyp1, active compounds read low 0.995 | locus YOR080W, strain dia2, active compounds read low 1.02 | locus YOR083W, strain WHI5, active compounds read low 1.02 | locus YOR106W, strain vam3, active compounds read low 1.03 | locus YOR136W, strain idh2, active compounds read low 1.02 | locus YOR144C, strain elg1, active compounds read low 1.03 | locus YOR184W, strain ser1, active compounds read low 1.04 | locus YOR231W, strain MKK1, active compounds read low 1.03 | locus YOR265W, strain rbl2, active compounds read low 1.01 | locus YOR270C, strain vph1, active compounds read low 1.01 | locus YOR290C, strain snf2, active compounds read low 1.01 | locus YOR316C, strain cot1, active compounds read low 1.04 | locus YPL051W, strain arl3, active compounds read low 1.02 | locus YPL055C, strain LGE1, active compounds read low 1.04 | locus YPL078C, strain atp4, active compounds read low 1.02 | locus YPL106C, strain sse1, active compounds read low 0.989 | locus YPL240C, strain hsp82, active compounds read low 1 | locus YPL241C, strain CIN2, active compounds read low 1.01 | locus YPL256C, strain CLN2, active compounds read low 1.12 | locus YPR119W, strain clb2, active compounds read low 1.03 | locus YPR141C, strain kar3, active compounds read low 1.05 | locus YPR163C, strain tif3, active compounds read low 1.04 | locus YPR167C, strain met16, active compounds read low 1.04 | strain wtn01, active compounds read low 1.01
